# Results published in PubChem BioAssay AID720690 (Broad Institute, 2013).
# Results with a measured potency or affinity are listed apart. Activity calls are given as the source filed them.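 Rule for the calls: active = every repeat run showing a signal drop whose fitted half-maximal concentration is at most twice the top tested concentration; inconclusive = repeat runs disagree, or flat partial drop, or poor fit; inactive = the rest.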
# Assay: HEK293T cytotoxicity, dose response, cytotoxicity control for miR-122 modulator project, cell-based, activator set, cherry-pick (AID 720690)
# Settings: HEK293T viability, CellTiter-Glo luminescence, 48 h; series mostly up to 26 µM
row,Compound,outcome
1,COc1ccc(C(=O)C2CCCN(Cc3cccn3-c3ccccn3)C2)c(OC)c1 (stereo not drawn),inactive
2,O=C(c1cccnc1)N1C[C@H]2[C@@H](c3ccccc31)[C@H](CO)N2C(=O)Nc1ccccc1Cl,inactive
3,CN1C[C@@H]2[C@H](c3ccccc31)[C@@H](CO)N2C(=O)Nc1ccccc1,inactive
